The results in this text go back to PubChem BioAssay (NCI).

This is part of a sample that, as a whole, favours compounds with a hit. Of some 79,000 tested, about 15% had one in any assay. A number with no mark means an inactive call. Active and inactive are the calls of the source. Rule as the data show it: active = growth inhibition above about 70%; inactive = the rest.

Experiment [1] is described as follows: NCI Yeast Anticancer Drug Screen. Data for the rad50 strain (AID 155).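 Also: 0% = growth of vehicle-only cultures of the same strain.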 The note with it: S. cerevisiae rad50 strain growth inhibition; at 50.0 µM; hits give high values. A digest of the protocol: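 Growth of the mutant yeast was measured after compound exposure and referenced to vehicle-treated cultures.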
Experiment [2] is described as follows: NCI Yeast Anticancer Drug Screen. Data for the mec2-1 strain (AID 157). The note with it: S. cerevisiae mec2-1 strain, at 50.0 µM, hits give high values. A digest of the protocol:
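mec2-1 yeast strain, carrying an alteration in DNA damage repair or cell cycle control, was exposed to compounds; growth inhibition was measured relative to vehicle-treated controls.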

Experiment [3] is described as follows: NCI Yeast Anticancer Drug Screen. Data for the sgs1 mgt1 strain (AID 161).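 Also: 0% = growth of cultures given vehicle only.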 The note with it: S. cerevisiae sgs1 mgt1 strain, at 50.0 µM, hits give high values. A digest of the protocol: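 This yeast growth screen uses a strain with defined DNA-repair lesions; compound-treated growth is compared with vehicle-treated growth.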
A short description of experiment [4]: NCI Yeast Anticancer Drug Screen. Data for the cln2 rad14 strain (AID 165).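 Also: 0% = growth equal to vehicle treated cultures.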 The note with it: S. cerevisiae cln2 rad14 strain, at 50.0 µM, hits give high values. Put shortly:
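Yeast carrying cln2 and rad14 alterations (cell cycle control and DNA damage repair) were exposed to compounds. Growth inhibition was measured against vehicle-treated controls.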

Experiment [5] in a line: NCI Yeast Anticancer Drug Screen. Data for the bub3 strain (AID 167). The note with it: S. cerevisiae bub3 mutant strain, at 50.0 µM, hits give high values. Put shortly: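 Whole-cell yeast assay. The mutant strain was incubated with compounds, and growth inhibition was determined by comparison with vehicle-treated cells.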
Experiment [6] in a line: NCI Yeast Anticancer Drug Screen. Data for the mlh1 rad18 strain (AID 175). The note with it: S. cerevisiae mlh1 rad18 strain growth inhibition; at 50.0 µM; hits give high values. A digest of the protocol:
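Growth inhibition of the yeast strain was measured after compound exposure and expressed relative to vehicle-treated controls. The strain carries defined defects in DNA damage repair.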

With `O=C1Cn2c(cc(=O)c3ccccc32)O1`, the growth inhibition in experiment [1] was 37.5%; in experiment [2], 13.6%; in experiment [3] it was 5.9%; in experiment [4], -9.35%; in experiment [5], 9.8%; in experiment [6], 14.8%.
Take `Cc1ccc(=O)n(Cc2ccccc2)n1`: the growth inhibition in experiment [1] was -8.25%; in experiment [2], -31.9%; in experiment [3], -11.8%; in experiment [4] it was 21.1%; in experiment [5], -12.2%; in experiment [6], 2.75%.
Consider `CCCCCCCCCCC(=O)OCC`, for which the growth inhibition was -30.2% in experiment [1]; 0.65% in experiment [2]; -21.4% in experiment [3]; -1.85% in experiment [4]; 1.2% in experiment [5]; -32.8% in experiment [6].
As to `NC1(C(=O)O)CCCc2ccccc21` (stereo not given), the growth inhibition was 13.3% in experiment [1]; 8.15% in experiment [2]; -1.1% in experiment [3]; -1.7% in experiment [4]; -12.6% in experiment [5]; 8.95% in experiment [6].
Regarding `OC1C/C=C/CCCCC1` (stereo not given), the growth inhibition in experiment [1] is -11%; in experiment [2], -5.75%; in experiment [3], -3.55%; in experiment [4], 1.95%; in experiment [5] it was 3.3%; in experiment [6], -4.4%.
For `CC#CCC1CCC(OCC)=CC1=O` (stereo not given), the growth inhibition in experiment [1] was 10.4%; in experiment [2], 9.25%; in experiment [3], 12.2%; in experiment [4], -20%; in experiment [5] it was 5.9%; in experiment [6] it was 17.1%.
Take `CCCCCc1c(-c2n[nH]c(C)c2CCCCC)n[nH]c1C`: the growth inhibition in experiment [1] was 5.55%; in experiment [2], -6.05%; in experiment [3], -9.1%; in experiment [4] it was -7.85%; in experiment [5], -31.6%; in experiment [6], 1.8%.
With `COc1ccc(C(CCl)(CCl)c2ccc(OC)cc2)cc1`, the growth inhibition in experiment [1] is 11.8%; in experiment [2] it was -40%; in experiment [3], 4.35%; in experiment [4], 15.3%; in experiment [5], 31.6%; in experiment [6], -9.9%.
With `Cc1nc(CO)cc(=O)[nH]1`, the growth inhibition in experiment [1] was 19.6%; in experiment [2] it was -5.5%; in experiment [3] it was 12.2%; in experiment [4] it was 9.85%; in experiment [5], -25.4%; in experiment [6] it was 14.1%.
As to `O=C(Nc1ccccc1O)C(O)C(O)C(O)C(O)CO` (stereo not given), the growth inhibition was 35% in experiment [1]; 30.7% in experiment [2]; 38.8% in experiment [3]; 23.2% in experiment [4]; 52.1% in experiment [5]; 58.8% in experiment [6].
`COc1cc(C(c2ccc3c(c2)OCO3)N2C(=O)CCC2C(=O)O)cc(OC)c1OC` (stereo not given): the growth inhibition in experiment [1] is -14.1%; in experiment [2] it was -15.6%; in experiment [3], -18.8%; in experiment [4] it was -11.7%; in experiment [5], -7.8%; in experiment [6] it was -10.2%.
Turning to `CC(C)Cc1ccc(NC2=C(Cl)C(=O)c3ccccc3C2=O)cc1`, the growth inhibition in experiment [1] is 19.3%; in experiment [2] it was 19.7%; in experiment [3] it was 13.7%; in experiment [4] it was 25.1%; in experiment [5], 15.1%; in experiment [6] it was 28.1%.
As to `S=C1SCCCN1c1ccccc1`, the growth inhibition in experiment [1] was -6.35%; in experiment [2], -4.05%; in experiment [3], -4.9%; in experiment [4] it was -14.5%; in experiment [5], -9.6%; in experiment [6], -20%.
Consider `Cc1ccc(NC(=O)OC/C=C/c2ccccc2)cc1NC(=O)OC/C=C/c1ccccc1`, for which the growth inhibition in experiment [1] is 17.9%; in experiment [2] it was 3.05%; in experiment [3], 9.05%; in experiment [4] it was 6.35%; in experiment [5] it was -8.35%; in experiment [6] it was 24.1%.
On to `CCCCCO[Si](OCCCCC)(OCCCCC)OCCCCC`, for which the growth inhibition in experiment [1] was 3.8%; in experiment [2] it was -9.3%; in experiment [3], 29.4%; in experiment [4], -4.4%; in experiment [5], 1.55%; in experiment [6] it was 10.9%.
Consider `COC1OC2COC(c3ccccc3)OC2C(OC(=O)c2ccc([N+](=O)[O-])cc2)C1OS(=O)(=O)c1ccc(C)cc1` (stereo not given), for which the growth inhibition in experiment [1] is 39.6%; in experiment [2], 17.2%; in experiment [3] it was 21.6%; in experiment [4], 25.1%; in experiment [5], 0.7%; in experiment [6], 15.8%.
Take `c1ccc(C2SCSCS2)cc1`: the growth inhibition in experiment [1] was 12.1%; in experiment [2], -5.45%; in experiment [3], -15.8%; in experiment [4], -8.4%; in experiment [5], 1.1%; in experiment [6], 6.95%.
As for `CCC1CN2CCc3cc(OC)c(OC)cc3C2CC1CC1c2cc(OC)c(OC)cc2CCN1C(=O)C1CCCN1` (stereo not given), the growth inhibition in experiment [1] was -1.45%; in experiment [2], -1.45%; in experiment [3], 12.1%; in experiment [4], 6.85%; in experiment [5], 7.65%; in experiment [6], -3.4%.
For the molecule `O=C1c2ccccc2N2OC3(N4CCOCC4)CCCC3C12c1ccccc1` (stereo not given), the growth inhibition is 57.5% in experiment [1]; 21.9% in experiment [2]; 45.3% in experiment [3]; 25.9% in experiment [4]; 60% in experiment [5]; 48.5% in experiment [6].
Regarding `CC(C)OC(=O)c1ccc(NCC2=CC(=O)C=CC2=O)cc1`, the growth inhibition in experiment [1] is 39.1%; in experiment [2], 79.2% (active); in experiment [3], 63.5%; in experiment [4], 57.1%; in experiment [5] it was 46.1%; in experiment [6] it was 88.2% (active).
